# Shown are actives, neighbours in structure and some others; about 10% of the full set was active somewhere.
# GPT2 inh – GPT2 alanine aminotransferase inhibition. Q8TD30. Recombinant GPT2, coupled pyruvate oxidase/HRP Amplex Red fluorescence. Potency, µM (titrated, usually from 57.7 µM), inactives show at the highest dose activity change, negative = inhibition, most hits filed as inhibitors. hit rate 0.25% among 100,000; note: % is set by controls: 0 for no effect and ±100 for the full control effect; nearly all actives have a fitted effect of over 60% in size
#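 Fluorescence read-out: pyruvate from GPT2 turnover coupled to pyruvate oxidase, HRP and Amplex Red (0.2mM ThPP, 0.2U/mL PO and HRP, 50uM Amplex final). Substrates 250uM a-KG, 2mM L-alanine; enzyme 10ng/uL; 30 min RT.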
# HEK293 tox – kills HEK 293 cells | hit rate 6.6% among 94,000 | Potency, µM (series often up to 115 µM), without a hit: at the highest dose activity change, negative = cytotoxicity, hits mostly inhibitors | HEK 293 viability, ATP luminescence (CellTiter-Glo), 48-72 h | AID 1345083; note: % is set by controls: 0 for no effect and ±100 for the full control effect; nearly all actives have a fitted effect of over 60% in size
#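 qHTS cytotoxicity; HEK 293, 250 cells/well; compound pinned; 48 or 72 hr, 37 degree Celsius, 5% CO2, 95% humidity; CellTiter-Glo, 10 min RT; luminescence (ATP).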
# FLuc inh-1 – inhibitors of firefly (Photinus pyralis) luciferase; P08659; purified P. pyralis luciferase, luminescence, biochemical; Potency, µM (series often up to 115 µM), usual class: inhibitors; hit rate 2.5% among 76,000; note: % is set by controls: 0 for no effect and ±100 for the full control effect; nearly all actives have a fitted effect of over 65% in size
# Target sequence (P08659 whole entry, looked up): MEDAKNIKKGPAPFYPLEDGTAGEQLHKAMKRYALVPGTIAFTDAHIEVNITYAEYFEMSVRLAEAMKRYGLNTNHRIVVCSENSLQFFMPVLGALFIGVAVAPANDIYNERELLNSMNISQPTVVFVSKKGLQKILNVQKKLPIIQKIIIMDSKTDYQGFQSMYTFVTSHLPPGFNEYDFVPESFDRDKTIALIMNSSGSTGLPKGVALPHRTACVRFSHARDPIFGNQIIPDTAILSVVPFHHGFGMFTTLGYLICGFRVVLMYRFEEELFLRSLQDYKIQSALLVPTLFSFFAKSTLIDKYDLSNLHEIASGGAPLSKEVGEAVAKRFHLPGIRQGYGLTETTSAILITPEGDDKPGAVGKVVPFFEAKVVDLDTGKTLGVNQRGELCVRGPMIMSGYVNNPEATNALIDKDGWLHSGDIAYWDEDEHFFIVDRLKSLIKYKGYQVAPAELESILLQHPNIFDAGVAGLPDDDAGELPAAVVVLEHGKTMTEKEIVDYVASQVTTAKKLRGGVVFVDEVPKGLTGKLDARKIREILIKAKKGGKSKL
#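 Inhibitors were tested against purified firefly luciferase in a biochemical, low-substrate format (both substrates at 10uM) and luminescence measured with a CCD imager.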
# hNpr1 antagonist – antagonists of human natriuretic peptide receptor Npr1 | P16066 | HEK293 hNpr1 GloSensor cGMP, ANP-stimulated luminescence | Potency, µM (highest dose often 46.3 µM), inactives show at the highest dose activity change, negative = inhibition, hits mostly inhibitors | hit rate 1.6% among 76,000; calls by dose curve; note: % is set by controls: 0 for no effect and ±100 for the full control effect; nearly all actives have a fitted effect of over 60% in size
#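 HEK293 cells stably expressing human Npr1 and cGMP GloSensor pGS-40F, loaded 2 h with 2% GloSensor reagent, given compound 30 min at room temperature. Luminescence read before and 20 min after 0.1 nM hNppA.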
# NIH3T3 tox – cytotoxic compounds in NIH 3T3 cells. AID 1345082. NIH 3T3 viability, CellTiter-Glo ATP luminescence, 48-72 h. Potency, µM (highest dose often 96.7 µM), without a hit: at the highest dose activity change, negative = cytotoxicity, most hits filed as inhibitors. hit rate 4.3% among 94,000; note: % is set by controls: 0 for no effect and ±100 for the full control effect; nearly all actives have a fitted effect of over 55% in size
#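 Cytotoxicity was measured by CellTiter-Glo ATP luminescence after 48 or 72 h compound exposure at 37 °C. Mouse NIH 3T3 fibroblasts were seeded at 400 cells/well and dosed by 23 nL pin transfer.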
# FLuc SDR -ATP – firefly luciferase binding stabilization, ATP absent. shares compounds with FLuc inh-1. Purified FLuc-C-HiBiT, Nano-Glo HiBiT luminescence, no ATP. Potency, µM (titrated, usually from 32.7 µM), without a hit: at the top dose activation (signal gain), actives largely listed as activators. hit rate 7.8% among 1,300. AID 1963318; note: nearly all actives have a fitted effect of over 55% in size
# FLuc SDR ATP – binders stabilizing firefly luciferase, plus ATP | Potency, µM (highest dose often 32.7 µM), inactives show at the highest dose activation (gain of signal), hits mostly activators | AID 1963319 | hit rate 8.7% among 1,300 | shares compounds with FLuc inh-1 | purified FLuc-C-HiBiT + ATP, HiBiT complementation luminescence;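 note: signal reports ligand binding via conformational change of the enzyme rather than luciferase catalysis; % of control where 0% means no effect; nearly all actives have a fitted effect of over 55% in size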
# FLuc inh-2 – firefly luciferase enzyme inhibition; shares compounds with FLuc inh-1; purified FLuc-C-HiBiT enzyme, luciferin luminescence; Potency, µM (series often up to 32.7 µM), inactives show at the top dose activity change, negative = inhibition, actives largely listed as inhibitors; hit rate 42% among 1,300; AID 1963320; note: % is set by controls: 0 for no effect and ±100 for the full control effect; nearly all actives have a fitted effect of over 70% in size
# Numbers without * were called inactive; i = inactive; ? = inconclusive; · = no result given; [ ] = dose if it differs, or a comment. Unless noted, calls come from the whole dose curve; as a rule, active = well fitted curve in the direction sought with a large enough effect; inconclusive = small, poorly fitted or top-dose-only effect, or another doubt; inactive = no such curve, though single readings can be large; an effect the other way counts as inactive or inconclusive. Potency is the fitted concentration of half-maximal effect.
SMILES,GPT2 inh,HEK293 tox,FLuc inh-1,hNpr1 antagonist,NIH3T3 tox,others
COCCNC(=O)c1ccc(-c2ccc(OC)nn2)cc1,·,?,·,·,-11%[138 µM],
Cc1ccc(NC(=O)Nc2ccc(C)n(CC(=O)NCC(C)C)c2=O)cc1,-18%,?,0.89µM*,-29%,?,FLuc SDR -ATP=3.9µM*;FLuc SDR ATP=?;FLuc inh-2=1.1µM*
Cc1oc(C(O)c2ccccc2F)nc1C(=O)Nc1ccc(C(N)=O)cc1 (stereo unspecified),-2%[88.5 µM],?,i,?,?,
CCOc1ccc(-c2cc3c(=O)n(CCNC(=O)c4cccc(N(C)C)c4)ccn3n2)cc1,i,?,2.5µM*,-28%,-24%,FLuc SDR -ATP=29%;FLuc SDR ATP=?;FLuc inh-2=3.9µM*
O=C(O)c1cccc(-c2noc(-c3cccc([N+](=O)[O-])c3)n2)c1,·,·,·,·,·,FLuc SDR -ATP=11µM*;FLuc SDR ATP=0.0079µM*;FLuc inh-2=0.007µM*
Cc1ccc(Nc2ccnc(N3CCCC(C(=O)NC(C)C)C3)n2)cc1 (stereo unspecified),-6%,?,·,·,?,
Cc1ccc(N2C(=O)c3n[nH]c(C)c3C2c2ccc(Cl)cc2)cc1 (stereo unspecified),·,·,·,·,·,FLuc SDR -ATP=17%;FLuc SDR ATP=12%;FLuc inh-2=?
Cc1cccc(-c2nc(Cn3c(-c4ccc(F)cc4)nc(C)c(CCO)c3=O)c(C)o2)c1,i,i,i,4%,3%,
CCCOc1cccc(C(=O)Nc2ccc(-c3nc4ccccc4s3)c(Cl)c2)c1,·,·,·,·,·,FLuc SDR -ATP=9%;FLuc SDR ATP=9%;FLuc inh-2=?
CCOCC1(C)COc2ccc(C(=O)Nc3ccc(Cl)cc3)cc2N1 (stereo unspecified),-16%[88.5 µM],40µM*,11µM*,32µM*,45µM*,FLuc SDR -ATP=17%[49.3 µM];FLuc SDR ATP=11%[49.3 µM];FLuc inh-2=?
Cc1ccc(-c2cc3c(=O)n(CCNC(=O)c4ccc(C)s4)ccn3n2)c(C)c1,i,?,4.5µM*,0%,?,FLuc SDR -ATP=27%;FLuc SDR ATP=?;FLuc inh-2=7µM*
COc1ccc(OCC(=O)Nc2cc(-c3nc4ccccc4s3)ccc2C)cc1,·,·,·,·,·,FLuc SDR -ATP=4%;FLuc SDR ATP=4%;FLuc inh-2=?
COc1ccc(Nc2ccnc(N3CCC(NC(=O)c4ccc(F)cc4)CC3)n2)cc1,i,?,·,·,?,
COc1ccc(NC(=O)N2CCc3c(C(=O)NCCN4CCCCCC4)cccc32)cc1,2%,?,1.6µM*,10µM*,-23%,FLuc SDR -ATP=?;FLuc SDR ATP=0.79µM*;FLuc inh-2=0.56µM*
CC(=O)N1CCC(N2CC[C@H](c3nc4ncccc4[nH]3)C2)CC1,i,-2%[172 µM],i,-1%[70.6 µM],3%[174 µM],
COc1ccc(C(=O)NC2CCCN(c3cc(-c4ccc(Cl)cc4)[nH]n3)C2)cc1OC (stereo unspecified),i,35µM*,4µM*,-19%,?,FLuc SDR -ATP=26%;FLuc SDR ATP=14%;FLuc inh-2=6.2µM*
CCNc1cc(N2CCC(CCC(=O)Nc3ccc4c(c3)OCCO4)CC2)ncn1,-27%,?,7.9µM*,-28%,?,FLuc SDR -ATP=18%;FLuc SDR ATP=19%;FLuc inh-2=?
CC(=O)NC[C@H]1O[C@H](Cc2cc(-c3ccc(F)cc3)on2)CC[C@@H]1O,i,-17%[172 µM],?,?,-7%[138 µM],
O=C(Nc1n[nH]c2cc(-c3ccccc3)ccc12)C1CC1,·,·,·,·,·,FLuc SDR -ATP=18%;FLuc SDR ATP=11%;FLuc inh-2=?
O=C(Nc1cccc(F)c1)C1CCN(C(=O)c2ncn3c2COC(c2ccccc2)C3)CC1 (stereo unspecified),i,6%,1µM*,?,-1%,FLuc SDR -ATP=10%;FLuc SDR ATP=0.99µM*;FLuc inh-2=0.88µM*
COCCOC1CCN(C(=O)c2cn[nH]c2-c2ccc(F)cc2)CC1,3%,11%,?,6%,-10%,
COc1ccc(NC(=O)[C@@H]2C[C@@H](c3cccc(C(F)(F)F)c3)N(C)C2)cc1OC,3%[88.5 µM],?,i,-22%[70.6 µM],?,
COc1ccc(C(=O)Nc2ccc(-c3nc4ccccc4s3)c(Cl)c2)cc1Cl,·,·,·,·,·,FLuc SDR -ATP=14%;FLuc SDR ATP=11%;FLuc inh-2=-12%
COc1cc(-c2noc(-c3nc(-c4ccccc4F)no3)n2)cc(OC)c1OC,i,9%,i,-3%,i,
C[C@@H]1CN(c2nc(-c3ccccc3)no2)CC[C@@]1(O)C1CCC1,1%,?,0.35µM*,5.6µM*,?,FLuc SDR -ATP=?;FLuc SDR ATP=?;FLuc inh-2=1.8µM*
SMILES,GPT2 inh,HEK293 tox,FLuc inh-1,hNpr1 antagonist,NIH3T3 tox,others
Cc1cc(CNC(=O)c2cc(-c3ccccc3)cc3c2OCCN3C)no1,i,100µM*,i,3%[70.6 µM],?,
CC(=O)N1CCNc2cc(-c3cccc(F)c3)ncc2C1,·,·,·,·,·,FLuc SDR -ATP=21%[65.7 µM];FLuc SDR ATP=16%[65.7 µM];FLuc inh-2=?
COCCCNC(=O)c1nc2sccn2c1-c1ccncc1,i,-1%,·,·,-7%,
CC(=O)NC1(C)CCN(Cc2ccc(-c3ccc4c(ccn4C)c3)cc2)C1 (stereo unspecified),i,?,4.5µM*,?,?,FLuc SDR -ATP=25%[49.3 µM];FLuc SDR ATP=?;FLuc inh-2=7.2µM*
CN(Cc1ccccc1)C(=O)c1cccc2c1CCN2C(=O)Nc1ccccc1,0%,?,0.79µM*,8.9µM*,?,FLuc SDR -ATP=16%;FLuc SDR ATP=0.39µM*;FLuc inh-2=0.28µM*
O=C(Nc1ccccc1)O[C@@H]1CO[C@H]2[C@@H]1OC[C@@H]2NC(=O)C1CCC1,-6%[88.5 µM],?,i,?,-29%[174 µM],
COc1cccc(-c2noc(-c3ccc(N4CCCC(CO)C4)nc3)n2)c1OC (stereo unspecified),i,?,1.8µM*,-29%,?,FLuc SDR -ATP=?;FLuc SDR ATP=?;FLuc inh-2=2.8µM*
COc1ccc(CCC(=O)N2CCC3(CC2)C(=O)N(C)c2ccccc23)cc1,-11%,?,i,-10%,-21%,
CC1CCC(NC(=O)c2noc(-c3ccccc3F)n2)CC1 (stereo unspecified),?,-27%,8.9µM*,-10%,-21%,FLuc SDR -ATP=15%;FLuc SDR ATP=19%;FLuc inh-2=?
CC(=O)Nc1cccc(-c2cc3c(cn2)CN(Cc2ccccc2)CCN3)c1,4%[88.5 µM],?,14µM*,2%[70.6 µM],?,FLuc SDR -ATP=20%[49.3 µM];FLuc SDR ATP=17%[49.3 µM];FLuc inh-2=?
CCOC(=O)C1(C)C=C(Nc2cccc(C(=O)O)c2)C(=O)N1c1ccccc1 (stereo unspecified),·,·,·,·,·,FLuc SDR -ATP=10%;FLuc SDR ATP=?;FLuc inh-2=?
COc1ccc(-c2noc(Nc3ccccc3)n2)cc1,i,?,1.1µM*,10µM*,-26%,FLuc SDR -ATP=30%;FLuc SDR ATP=?;FLuc inh-2=2.2µM*
Cc1ccc2nc(C(=O)N3CCCC3c3cc(C(C)C)on3)cn2c1 (stereo unspecified),-15%,-9%,10µM*,0%,-13%,FLuc SDR -ATP=27%;FLuc SDR ATP=15%;FLuc inh-2=?

# Source: PubChem BioAssay
